# Test results published in PubChem BioAssay AID2380 (Sanford-Burnham Center for Chemical Genomics, 2010).
# The whole screen tested about 330,000 compounds, of which about 960 (0.29%) were called active.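 Rule for the calls: active = compounds whose signal lies at least 3.5 SD above the mean of all wells on their plate; inactive = the rest.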 The full list was thinned out, with actives kept by preference.
# Experiment: small molecules increasing insulinoma cell replication – ATP luminescence, uHTS, primary screen (AID 2380);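 note: 0% = DMSO-treated cells in low-serum medium and 100% = 10% serum control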
# Settings: MIN6 cells proliferation, ATPlite luminescence, 48 h, at 10 µM, hits give high values
row,SMILES,proliferation
1,COC(=O)COc1cc(C)cc2oc(=O)c3c(c12)CCCC3,5.08% (active)
2,COC(=O)C1=C(c2ccc(Cl)c(C(F)(F)F)c2)C[C@@H]2CC[C@H]1N2C(=O)NC(C)C,"-1.97% [100% = growth in 10% serum, cells starved in 0.2% serum] (inactive)"
3,Cc1cc(OCc2cc(C(=O)O)oc2C)c2c3c(c(=O)oc2c1)CCCC3,-3.8% (inactive)
4,O=C(N/N=C/c1c(O)n(C2CC2)c(=S)[nH]c1=O)c1ccccc1,-1.64% (inactive)
5,O=C(N/N=C/c1c(O)n(Cc2ccccc2)c(=O)[nH]c1=O)c1ccccc1,5.26% (active)
6,CC1(C)Cc2c(C#N)c(N3CCNCC3)nc(-c3ccco3)c2CS1,-3.88% (inactive)
7,c1cc2c(cc1CCNC1CCCCCC1)OCO2,8.35% (active)
8,CCC1(C)CC(CCNCc2ccc(N(C)C)cc2)(c2ccc(F)cc2)CCO1 (stereo not given),-4.45% (inactive)
9,CCOc1cccc(=NC2CCCCC2)c2c(C)[nH]c(C)c12,-3.34% (inactive)
10,COc1ccc(CNCCc2ccc3c(c2)OCO3)c(OC)c1OC,5.73% (inactive)
11,CC(=O)c1ccc(OC(NC(=O)Cc2ccccc2)C(Cl)(Cl)Cl)cc1 (stereo not given),-1.48% (inactive)
12,COc1cc(OC)cc(C2(C#N)CCN(C)CC2)c1,-0.56% (inactive)
13,c1ccc(CCNC2CCCCCC2)cc1,1.52% (inactive)
14,O=c1[nH]c(=O)n(Cc2ccccc2)c(O)c1/C=N/Nc1c(F)c(F)c(F)c(F)c1F,1.39% (inactive)
15,COc1ccc(C(=O)CC2C(=O)N(C)C(=O)N(C)C2=O)cc1,-0.73% (inactive)
